SMILES strings stand for the structures. Inconclusive results are not listed. A call without a number means that no potency is given here. Activity calls are given as the source filed them. Calls follow the shape of the dose curve; as a rule, active = well fitted inhibition curve with a large enough effect; inconclusive = small, poorly fitted or top-dose-only effect; inactive = flat fitted curve, though single readings scatter.
Potency is read from the fitted curve at half-maximal effect.

Sequence of Ubiquitin carboxyl-terminal hydrolase 1 (Homo sapiens) (O94782 whole entry, looked up): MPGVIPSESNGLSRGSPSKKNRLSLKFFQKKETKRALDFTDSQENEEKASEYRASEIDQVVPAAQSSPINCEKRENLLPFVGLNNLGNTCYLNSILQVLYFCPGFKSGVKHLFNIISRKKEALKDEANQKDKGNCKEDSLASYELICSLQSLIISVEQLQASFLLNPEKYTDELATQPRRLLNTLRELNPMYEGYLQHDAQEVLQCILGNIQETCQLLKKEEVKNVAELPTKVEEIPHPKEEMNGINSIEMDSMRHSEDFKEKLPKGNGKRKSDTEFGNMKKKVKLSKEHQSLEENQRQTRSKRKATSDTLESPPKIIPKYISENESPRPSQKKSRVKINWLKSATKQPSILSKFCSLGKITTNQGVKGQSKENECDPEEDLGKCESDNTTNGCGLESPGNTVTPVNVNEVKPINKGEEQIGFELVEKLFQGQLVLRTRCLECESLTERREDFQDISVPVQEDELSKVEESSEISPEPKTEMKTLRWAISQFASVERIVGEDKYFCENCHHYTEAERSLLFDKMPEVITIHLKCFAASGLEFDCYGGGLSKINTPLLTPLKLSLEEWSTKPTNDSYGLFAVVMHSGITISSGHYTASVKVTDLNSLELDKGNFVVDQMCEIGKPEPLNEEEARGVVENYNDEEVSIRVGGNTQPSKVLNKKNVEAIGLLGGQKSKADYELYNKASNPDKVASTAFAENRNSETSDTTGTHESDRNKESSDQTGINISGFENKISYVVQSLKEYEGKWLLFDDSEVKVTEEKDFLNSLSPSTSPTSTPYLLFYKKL

The test has as its target Ubiquitin carboxyl-terminal hydrolase 1 (Homo sapiens) (UniProt O94782). Description: Inhibitors of USP1/UAF1: Pilot qHTS (AID 504865). Also: nearly all actives have a fitted effect of over 35% in size. The settings on record: purified USP1/UAF1, Ub-rhodamine cleavage fluorescence; series mostly up to 114 µM. The source says:
Deubiquitinating enzymes (DUBs) are a class of enzymes that can cleave isopeptide bond formed between the C-terminal carboxylate of ubiquitin and a lysine side-chain amino group on the target protein. Among them, ubiquitin specific proteases (USPs) constitute the largest DUB family. Human USPs are emerging as promising targets for pharmacological intervention because of their connection to a number of human diseases, including prostate, colon and breast cancer (1, 2), pediatric acute lymphoblastic leukemia (3), and familial cylindromatosis (4). The advantage of inhibiting USPs lies in the potential specificity of therapeutic intervention that can lead to better efficacy and reduce nonspecific side effects.
In a collaboration between the University of Delaware and the NIH Chemical Genomics Center, a high-throughput screen assay was developed to screen for USP1/UAF1 inhibitors. This miniaturized assay has a fluorescent read-out and is used to screen the NIH Molecular Libraries Small Molecule Repository (MLSMR) in order to identify a small molecule that inhibits USP1.
NIH Chemical Genomics Center [NCGC]
NIH Molecular Libraries Probe Centers Network [MLPCN]
Assay Submitter (PI): Zhihao Zhuang, University of Delaware
1. Priolo, C., et al. (2006) The isopeptidase USP2a protects human prostate cancer from apoptosis. Cancer Res 66, 8625-8632
2. Popov, N., et al. (2007) The ubiquitin-specific protease USP28 is required for MYC stability. Nat Cell Biol 9, 765-774
3. De Pitta, C., et al. (2005) A leukemia-enriched cDNA microarray platform identifies new transcripts with relevance to the biology of pediatric acute lymphoblastic leukemia. Haematologica 90, 890-898
4. Kovalenko, A., et al. (2003) The tumour suppressor CYLD negatively regulates NF-kappaB signalling by deubiquitination. Nature 424, 801-805
3 microliters of reagents (buffer in columns 3 and 4 as negative control and 1nM USP1/UAF1 complex in columns 1, 2, and 5-48) are dispensed into Greiner black solid bottom 1536-well assay plates. Compounds are then transferred via Kalypsys pin tool equipped with 1536-pin array (10nl slotted pins, V&P Scientific, San Diego, CA). Following an incubation step of 15 min at room temperature, 1ul of Ub-Rho substrate (150nM final concentration) is added to initiate the reaction. The plates are immediately centrifuged at 1000 rpm for 15 seconds, and subsequently transferred to a ViewLux high-throughput CCD imager (PerkinElmer) wherein kinetic measurements of fluorescence are acquired using 480 nm excitation/540 nm emission filter set (6 reads every 60 seconds, see Table 1). All reagents are diluted in an assay buffer consisting of 50mM HEPES (pH 7.8), 0.5mM EDTA, 0.1 mg/ml BSA, 1mM TCEP, and 0.01% Tween-20.
(In general: Quantitative high-throughput screening tests each substance at several concentrations.)
With `C=CCN1CCC23c4c5ccc(O)c4O[C@H]2C(=O)CC[C@@]3(O)C1C5` (stereo not given in full), the Potency entry is “inactive”. Under `CNC(=O)Oc1ccccc1C(=O)Nc1ccccc1` stands “inactive”.

Take `CCC1(CC)C(=O)NC(=O)N(C)C1=O`: the Potency result was “inactive”. Under `NC(Cc1cc(O)c(O)cc1O)C(=O)O` (stereo not given) stands 14.1 µM (active). In the case of `O=[N+]([O-])c1cc(I)c(O)c(I)c1`, the Potency result was “inactive”. As for `CCC1(C)CC(=O)NC(=O)C1`, the Potency entry was “inactive”. Under `CC(=O)NBr` stands “inactive”; under `CCn1cnc2c(Nc3cccc(Cl)c3)nc(N[C@@H]3CCCC[C@@H]3N)nc21`, “inactive”; under `CCS(=O)(=O)Nc1cccc(C(=C2CCCCC2)c2cnc[nH]2)c1`, “inactive”. Under `CCN(CC)C(=O)/C(Cl)=C(\C)OP(=O)(OC)OC` stands “inactive”; under `[Cl-].[Cl-].[Hg+2]`, 3.98 µM (active). On to `O[C@H]1[C@H]2[C@H](O)CCCN2C[C@H]1O`, for which the Potency result was “inactive”. Under `Cc1cc([C@@H]2CCCN2C)on1` stands “inactive”.

In the case of `N#C/C(=C/c1ccc(O)c(O)c1)C(N)=S`, the Potency entry is “inactive”.

Consider `CC(Cc1ccccc1)NC=O` (stereo not given), for which the Potency result is “inactive”. Under `C[N+]1(C)CCN(c2ccccc2)CC1` stands “inactive”. Under `N=C(N)c1ccc(CS(=O)(=O)F)cc1` stands “inactive”; under `COc1ccc2c(c1)/C(=C/c1cnc[nH]1)C(=O)N2`, “inactive”; under `CC(C)CCON=O`, “inactive”. Under `C[Se]C[C@H](N)C(=O)O` stands “inactive”. `CCCC[N+]1(C)C2CC(OC(=O)[C@H](CO)c3ccccc3)CC1C1OC12` (stereo not given in full): the Potency entry is “inactive”. Under `NC(=O)COc1c(F)cc(SCCNS(=O)(=O)c2ccccc2)cc1F` stands “inactive”; under `O=C(NCNC(=O)NC1C(=O)NC(=O)N1CO)NC1C(=O)NC(=O)N1CO` (stereo not given), “inactive”; under `O=C1C=CC(=O)C=C1`, “inactive”. As for `S=C=S`, the Potency entry was “inactive”.

Consider `c1ccc2c(c1)[I+]c1ccccc1-2`, for which the Potency result is “inactive”.

Take `CC1(C(=O)O)C2CCC(O2)C1(C)C(=O)O` (stereo not given): the Potency result was “inactive”.

With `NCCCP(=O)(O)O`, the Potency result is “inactive”. For `NCC(O)c1cccc(O)c1` (stereo not given), the Potency entry is “inactive”. For `CC(C)Nc1ccc(Nc2ccccc2)cc1`, the Potency result is “inactive”.

Turning to `O=C1CCCCC1CN1CCCCC1` (stereo not given), the Potency entry was “inactive”. Under `NCCc1ccc(S(=O)(=O)F)cc1` stands “inactive”; under `COc1ccc2c(c1O)-c1cccc3c1[C@@H](C2)N(C)CC3`, “inactive”; under `CCCN(CCC)[C@@H]1CCc2cccc(O)c2C1`, “inactive”. Under `CCCN1CCc2cccc3c2[C@H]1Cc1ccc(O)c(O)c1-3` stands “inactive”; under `C[N+]1(C)CCCCC1COC(=O)C(O)(c1ccccc1)c1ccccc1` (stereo not given), “inactive”; under `O=C(NC(=O)c1c(F)cccc1F)Nc1ccc(Cl)c(Oc2ncc(C(F)(F)F)cc2Cl)c1`, “inactive”.

Consider `CC(=O)OO`, for which the Potency result is “inactive”.

`C/C(=C\c1csc(C)n1)[C@@H]1C[C@@H]2O[C@]2(C)CCC[C@H](C)[C@H](O)[C@@H](C)C(=O)C(C)(C)[C@@H](O)CC(=O)O1`: the Potency entry is “inactive”. Under `O=C/C=C/c1ccccc1` stands “inactive”.

The values above are taken from PubChem BioAssay (NCATS).
